# Hit rate of the full screen: of about 68,000 compounds, about 2,700 (4%) showed an effect of 50% or more. Only a selection was taken, and strong results are over-represented in it overall.
# Tested on: Plasmodium berghei
# Assay: Screen against P. berghei liver stage (PbLuc), transformed with Luciferase, at 2uM
# Assay type: functional, HepG2
# Conditions: tested at 2 uM
row,Compound,INHIBITION [%]
1,CNCC1CCC(c2cc(CN(C)C(=O)c3cnccn3)n(C)n2)CC1 (stereo not drawn),24.98
2,Cn1c2c(ccc1=O)CC(NC(=O)c1ccsc1)CC2 (stereo not drawn),0.57
3,CNC(=O)c1cccc(NC(=O)NC(C)c2cc(C)oc2C)c1C (stereo not drawn),57.75
4,Cc1c(C(C)NC2CCN(C(C)C)CC2)cnn1-c1ccc(F)cc1F (stereo not drawn),14.82
5,O=c1ccc2c([nH]1)CCN(S(=O)(=O)c1ccc3c(c1)OCCO3)C2,14.45
6,CC(C)NC(=O)N1CCC2(CC(=O)N(c3cccc(C#N)c3)C2)C1 (stereo not drawn),-8.23
7,NC(=O)c1cc(-n2cc(-c3cccc(C(=O)O)c3)cn2)cs1,29.13
8,COc1ccc(CN(C)C(=O)CN2CC(n3cc(C)cn3)C2)cc1F,-6.33
9,CN(Cc1ccco1)C[C@@H]1OC[C@H]2CN(Cc3nccs3)CC[C@H]21,59.03
10,COc1ccc(CN(C)Cn2cc(C)n(-c3cc(C)on3)c2=O)cc1,14.29
11,Cn1c(C2CC2)nc2c1CCN(CCOc1cccc(F)c1)C2,-9.49
12,NC(=O)c1ccc(N2CCN(Cc3c(Cl)cncc3Cl)CC2)nc1,-20.93
13,CC(C)c1nn(C)c(N(C)C)c1CNC1CCN(CC2CC2)CC1,10.61
14,CC(C)c1noc(CS(=O)(=O)CC(=O)NCc2cccs2)n1,20.74
15,COCCN(Cc1nc2c(cnn2C)c(=O)[nH]1)C(C)COC (stereo not drawn),20.57
16,COc1ccc(CN2CC[C@H](O)[C@@H]2Cc2cnn(C)c2)cc1,-10.92
17,Cc1cccc(-c2ccc(C(=O)NCC3CCOC3)c(=O)[nH]2)c1 (stereo not drawn),17.39
18,COCC1CC2(CCN(Cc3ccc(OC)cc3)CC2)CN1C(C)C (stereo not drawn),2.07
19,Cc1ccc(CNCC2CCCn3ccnc32)s1 (stereo not drawn),14.82
20,CN(C)CC(=O)N1CCCC2(CCC(=O)N(CCc3c[nH]cn3)C2)C1 (stereo not drawn),38.93
21,CCOC(=O)NC(CNC(=O)c1ncccn1)CC(C)C (stereo not drawn),2.41
22,COc1ccc(Cl)cc1CS(=O)(=O)Cc1nc(C2CC2)no1,7.46
23,CN(C)CCN(C)C(=O)Cn1cccc2cc(-c3ccc(F)cc3)nc1-2,31.81

row,Compound,INHIBITION [%]
1,CCOC(=O)NC(CNC(=O)c1cn(C)cn1)CC(C)C (stereo not drawn),60.9
2,CC(C)CN(C)Cc1nc2c(cnn2C)c(=O)[nH]1,-29.44
3,COCCNC(=O)C1(c2ccccc2C)CCOCC1,-88.54
4,CCn1cc(NC(=O)C2CCN(Cc3noc(C(C)C)n3)CC2)cn1,-8.7
5,Cc1cc(N2CCCC2)c(C#N)c(C)n1,-27.68
6,CN(C)C(=O)CN1CCN(c2ncccn2)[C@@H]2CS(=O)(=O)C[C@@H]21,58.69
7,Cc1ccc(CN2CCCn3nnc(COCCN(C)C)c3C2)s1,23.14
8,c1coc(CN2CCn3c(CN4CCOCC4)nnc3C2)c1,8.99
9,CC1CN(Cc2nnsc2Cl)CCN1c1nccs1 (stereo not drawn),24.82
10,C=C(C)COCCNC(=O)C1CCCN1C(C)=O (stereo not drawn),45.75
11,O=C(CCc1ccccc1)NCC1CCN(Cc2ccsc2)CC1,13.22
12,Cc1nnc(SCCC(=O)N(C)Cc2ccc(Cl)s2)[nH]1,55.36
13,COC(=O)N1CC2(CCNCC2)c2cc(Cl)ccc21,22.71
14,CC(=O)NCCNC(=O)c1nc(C2CC2)n(-c2ccccc2Cl)n1,-1.79
15,CCCNc1ncc(CN2CCC3(CC2)CNC(=O)C3)cn1,29.94
16,CN1CCC(N(CCc2ccccc2)C(=O)COCC2CCCO2)CC1 (stereo not drawn),42.79
17,Cc1cc(-c2cccc(C(=O)O)c2)nc(C2CCN(C(C)C)CC2)n1,24.56
18,CCS(=O)(=O)N1CCC2(CCCN(Cc3ccc(F)c(F)c3)C2=O)C1 (stereo not drawn),50.59
19,CN(Cc1ccccc1)CC(O)Cn1cnc2cc(F)ccc2c1=O (stereo not drawn),-75.13
20,CN(Cc1cccc(O)c1)C(=O)c1ccc(CCC(C)(C)O)cc1,19.75
21,Cc1ccc(-c2cnc(CCC(=O)NCCN3CCOCC3)o2)cc1C,59.03
22,Cc1ccccc1OCC(=O)NCC(c1ccc(N(C)C)cc1)N(C)C (stereo not drawn),36.6
23,Cc1ccc(CN2CCS(=O)(=O)C(C)(C)C2)cc1C,-38.39

row,Compound,INHIBITION [%]
1,CN(C)C(=O)CNC(=O)c1nc(C2CC2)n(-c2ccccc2Cl)n1,65.76
2,Cc1ncc(-c2ccnc(SCCN(C)C)n2)c(-c2ccco2)n1,8.77
3,Cc1nc(CN2CCN(S(=O)(=O)N3CCCCC3)CC2)oc1C,54.44
4,c1ccc(COC[C@H]2CC[C@H]3[C@H](CCN3Cc3ccccn3)O2)nc1,4.54
5,CC(C)c1nc2c(n1C)CCN(CC(=O)Nc1nncs1)C2,60.09
6,O=C([C@H]1C[C@H]2OCC[C@H]2N(C(=O)c2ccncc2)C1)N1CCCCO1,-34.26
7,Cc1cc(C(=O)NC2CCCCNC2=O)c(=O)[nH]c1C (stereo not drawn),52.08
8,CC[C@@H]1N(Cc2ccsc2)CCC[C@]12CCC(=O)N2CCOC,-27.69
9,Cc1nc(C)c(C(=O)NCCNC(=O)Cc2cccc(F)c2)s1,30.91
10,CCCC(=O)NCC(=O)NC(c1ccc(Cl)cc1)C(F)(F)F (stereo not drawn),28.25
11,COc1cc(N2CCC3(CC2)CC(N2CCOCC2)C3)ncn1,52.36
12,OCC1(Cc2ccc(Cl)cc2)CCN(Cc2ccccc2O)CC1,-58.31
13,CC(NC(=O)Cn1cccn1)c1cccnc1 (stereo not drawn),42.58
14,CNC(=O)CN1C(=O)CN(C(=O)COC)CCC(OC)c2ccccc21 (stereo not drawn),-8.2
15,CSC(C)C(=O)NS(=O)(=O)c1ccc(F)c(C(F)(F)F)c1 (stereo not drawn),51.48
16,c1cc(CN2CCC3(CC2)COC(COCC2CC2)C3)ccn1 (stereo not drawn),55.57
17,Cc1cnc(CNC(=O)[C@@]23CCO[C@@H]2CCN(c2ncccn2)C3)cn1,4.08
18,N#Cc1ccc(N2CCCN(CC(=O)N3CCOCC3)CC2)cc1,-45.9
19,CN(C)C(=O)NC1COC2(CCN(Cc3ccc(Cl)c(F)c3)CC2)C1 (stereo not drawn),-8.04
20,CC(C)C(=O)NCc1ccccc1NS(=O)(=O)c1ccccc1,-1.56
21,Cc1ccc(CN2CCN(c3ncccc3C(N)=O)CC2CCO)cc1 (stereo not drawn),3.92
22,Cc1cc(NC(=O)C(C)C)n(-c2nc(C)c(C)c(=O)[nH]2)n1,27.11

# From ChEMBL document CHEMBL4513216, “Probing the Open Global Health Chemical Diversity Library for Multistage-Active Starting Points for Next-Generation Antimalarials” (ACS Infect Dis, 2020)
